Screen size: about 5,500 compounds; about 2,000 (36%) were called active. Not shown: some 18% with an inconclusive outcome. Rule as the data show it: active = normalized growth mostly below about 0.91 (no sharp cut-off); inconclusive = no clear call, values can overlap the other calls; inactive = mostly above about 0.92. This is one part of the list.
Test: chemical genetic growth profiling, strain panel (AID 1159580);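 also: tested at 20 µM; growth read once vehicle control cultures reached saturation at 30 °C; 1 = growth at the plate median or of vehicle wells; lower values mean less growth of the strain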
Conditions: S. cerevisiae deletion strains, growth OD

Measured: normalized growth

O=C(O)CSCc1ccccc1
inactive: locus YAL013W, strain DEP1, stronger effect = lower value 1.01 | locus YBR229C, strain ROT2, stronger effect = lower value 1 | locus YCL061C, strain MRC1, stronger effect = lower value 0.991 | locus YDL101C, strain DUN1, stronger effect = lower value 1.02 | locus YDL134C, strain PPH21, stronger effect = lower value 0.986 | locus YDR150W, strain NUM1, stronger effect = lower value 0.98 | locus YEL061C, strain CIN8, stronger effect = lower value 1.01 | locus YGR078C, strain PAC10, stronger effect = lower value 0.976 | locus YHR030C, strain SLT2, stronger effect = lower value 1.07 | locus YHR087W, strain rtc3, stronger effect = lower value 0.99 | locus YJR043C, strain POL32, stronger effect = lower value 1.03 | locus YJR075W, strain HOC1, stronger effect = lower value 0.971 | locus YLR039C, strain RIC1, stronger effect = lower value 1.07 | locus YLR058C, strain SHM2 (second series), stronger effect = lower value 0.993 | locus YLR085C, strain ARP6, stronger effect = lower value 1.03 | locus YLR262C, strain YPT6, stronger effect = lower value 1.04 | locus YML094W, strain GIM5, stronger effect = lower value 1.03 | locus YMR219W, strain ESC1, stronger effect = lower value 0.997 | locus YMR263W, strain SAP30, stronger effect = lower value 1 | locus YNL128W, strain TEP1, stronger effect = lower value 0.986 | locus YNL153C, strain GIM3, stronger effect = lower value 0.997 | locus YNL298W, strain CLA4 (second series), stronger effect = lower value 1.05 | locus YNL322C, strain KRE1, stronger effect = lower value 0.991 | locus YNR030W, strain Alg12, stronger effect = lower value 1.02 | locus YPL055C, strain LGE1, stronger effect = lower value 0.958 | locus YPL241C, strain CIN2, stronger effect = lower value 1 | locus YPR135W, strain CTF4, stronger effect = lower value 0.976
